In the OligoGym collection:
Also: reference of the scale not given here.

These sequences were tested against CTCFL (assay: pooled miR-30 sensor sort-seq; sequence = guide strand). Conditions: shRNA.
For TTTAGAAGTTGCTTCTGTCGGA, the sensor-assay potency score (higher = more potent) was 0.605.
Sequence TAAAGGTGAACCTTGCTCCTAT has a sensor-assay potency score (higher = more potent) of 0.214.
In the case of TTTCTTTGAAATATCCAGCTAC, the sensor-assay potency score (higher = more potent) is reported as 0.55.
TTTGGGGACATTTTCGCCGTGT was tested, and the sensor-assay potency score (higher = more potent) was -0.126.
TATCCTGCAACTCCACAGCTTC showed a sensor-assay potency score (higher = more potent) of -1.14.
TTAGAAGTTGCTTCTGTCGGAA showed a sensor-assay potency score (higher = more potent) of -0.207.
Sequence TTGAGGAGCATTTCACACCTTA has a sensor-assay potency score (higher = more potent) of 0.0619.
In the case of TTGAATTATGTAAAACATCTTT, the sensor-assay potency score (higher = more potent) is reported as -0.709.
